Measured values published in PubChem BioAssay AID1490 (National Center for Advancing Translational Sciences (NCATS), 2009).
“And” between values parts separate entries of the source, which are not always exact repeats. Equal values may be shown once. Hit rate of the full screen: of about 310,000 compounds, about 11,000 (3.5%) were called active. Inconclusive results (about 4%) are left out. Calls follow the shape of the dose curve; as a rule, active = well fitted inhibition curve with a large enough effect; inconclusive = small, poorly fitted or top-dose-only effect, or another doubt; inactive = no such curve, though single readings can be large or run the other way. The list comes from a sample in which actives are over-represented; it also holds similar structures and randomly drawn compounds. Where a structure was tested more than once in an assay, its records may differ in their call.

Molecular target: 4'-phosphopantetheinyl transferase ffp (Bacillus subtilis) (UniProt Q9F4F7)
Assay: qHTS Assay for Inhibitors of Bacillus subtilis Sfp phosphopantetheinyl transferase (PPTase);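 also: the enzyme is Sfp with the accession as filed and its product quenches rhodamine fluorescence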;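 as to Largest response in the series, negative = inhibition: 0% = enzyme reaction without inhibitor and -100% = no enzyme wells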
Settings: Biochemical Sfp PPTase activity
Text: Assay Submitter: Michael Burkart, University of California, San Diego
Screening Center PI: Austin, C.P.
Screening Center: NIH Chemical Genomics Center [NCGC]
The covalent attachment of a phosphopantetheinyl (4'-PP) arm to a variety of synthases and other proteins is a key posttranslational protein modification. The 4'-PP is installed on the proteins post-translationally from coenzyme A (CoA) on a conserved serine residue by action of phosphopantetheinyl transferase (PPTase) enzymes. Phosphopantetheinylation is essential for synthase activity, and removal of the PPTase gene precludes natural product synthesis in microorganisms, or in the case of fatty acid biosynthesis, renders the organism unviable. PPTase enzymes belong to a distinct structural superfamily. Within bacteria, these enzymes are grouped into two classes based upon primary structure, the AcpS-Type and Sfp-Type PPTases.
Sfp-type PPTases, corresponding to an activator of surfactin production in Bacillus subtilis, are responsible for modifying type I polyketide and nonribosomal peptide synthases of prokaryotes. Sfp-type PPTases are responsible for the activation of a variety of pathogen-associated virulence factors. Among these compounds are toxins such as mycolactone from Mycobacterium ulcerans, siderophores such as vibriobactin from Vibrio cholerae or mycobactin from Mycobacterium tuberculosis, as well as the mycolic acids which form the waxy cell wall of Mycobacteria. The biosyntheses of these natural products are considered attractive targets for drug design.
In search of small molecule Sfp-PPTase inhibitors, a fluorescence quenching assay was developed for detection of Bacillus subtilis Sfp-PPTase enzymatic activity in a miniaturized high-throughput format. The consensus ybbr acceptor peptide […] was N-terminally labeled with Black Hole Quencher-2 (BHQ-2) and used in combination with rhodamine-labeled coenzyme A as a co-substrate.
Inhibition of Sfp-PPTase was detected by recording the fluorescence intensity change over a 30-minute reaction period at a 525 nm excitation and 598 nm emission. Reagents were supplied by Michael Burkart and Timothy Foley, University of California at San Diego.
This BioAssay deposition is for validation of the developed Sfp-PPtase assay.
Assay Buffer: 50 mM Hepes-Na pH 7.6, 10 mM MgCl2, 0.01% Nonidet P-40, and 0.01% BSA.
3 uL of Sfp-PPTase enzyme (final concentration 15 nM) and 1 uL of substrate mixture (final concentration for rhodamine-CoA and BHQ-2-YbbR 5 uM and 12.5 uM, respectively) dispensed in columns 1, 2, 5 - 48. Columns 1 and 2 used to generate neutral control (uninhibited reaction)
Three uL of reagents, consisting of buffer (in columns 3 and 4 as negative control) and Sfp-PPTase (in columns 1, 2, 5 - 48) were dispensed into 1,536-well Greiner black solid bottom plate. Compounds (23 nL) were transferred via Kalypsys pintool equipped with 1,536-pin array. The plate was incubated for 15 min at room temperature, followed by the addition of 1 uL substrate to start the reaction. The plate was then centrifuged at 1000 rpm for 15 seconds, and the fluorescence intensity recorded on a ViewLux High-throughput CCD imager (Perkin-Elmer) using standard BODIPY optics (525 nm excitation and 598 nm emission). The plate was then incubated for 30 minutes, and a second read on the ViewLux was performed. The fluorescence intensity difference over the 30-minute period was used to calculate the respective reaction rate for each well.
Potency is read from the fitted curve at half-maximal effect.

Largest response in the series, negative = inhibition, inactive:
Cc1ccc(F)c(NC(=O)CCOc2ccccc2C)c1 -1.65%, Cc1ccc2sc(N(CCN(C)C)C(=O)/C=C/c3cccs3)nc2c1C 4.98%, COC(=O)c1cc(S(=O)(=O)NCC2CCN(Cc3ccc(Cl)cc3)CC2)cn1C 11.4%, CSc1ccccc1NC(=O)c1cc(Cl)sc1Cl 9.55%, Cc1ccc2c(N)c(C(=O)c3ccccc3)sc2n1 -25.4%, Cn1c(=O)c2c(SCC(=O)NCC3CCCO3)nc(CC(C)(C)C)nc2n(C)c1=O (stereo not given) -16%, O=S(O)S(=O)(=O)O 7.74%, CCC(C)c1ccc(NC(=S)N2CCCC2)cc1 (stereo not given) 7.33%, Cc1sc2nc(SCCO)n(-c3ccccc3)c(=O)c2c1C 27.7%, C=CCn1c(C)cc(C(=O)CN2C(=O)c3ccccc3C2=O)c1C 1.15%, CCN(C(=O)c1cc([N+](=O)[O-])ccc1NCc1cccnc1)c1ccccc1 -0.174%, COc1cc(-c2c(-c3ccc4c(c3)OCO4)noc2C)ccc1F -12.4%, O=C(O)c1cc(S(=O)(=O)N(Cc2ccccc2)c2ccccc2)ccc1Cl 19%, O=C(CN(Cc1ccc(Br)cc1)S(=O)(=O)c1ccccc1)NCc1ccncc1 -4.2%, CCOC(=O)N1CCN(C(=O)C2CCN(c3ncnc4c3sc3cccc(F)c34)CC2)CC1 -3.49%, Cc1ccc(C(CNC(=O)Nc2ccccc2)N2CCN(C)CC2)cc1 (stereo not given) 6.82%, Cc1nn(-c2ccccc2)c(Cl)c1/C=N/NC(=O)c1nn(C)cc1[N+](=O)[O-] -3.09%, CCOC(CNC(=O)C1CCN(S(=O)(=O)c2ccc3nc4c(c(C(=O)O)c3c2)CC(C)CC4)CC1)OCC (stereo not given) 9.57%, COc1ccc(C(C)NC(=O)C23CC4CC(CC(C4)C2)C3)cc1 (stereo not given) 5.95%, Cc1ccc(C2SCC(=O)N2c2ccccc2)cc1 (stereo not given) -9.8%, Cc1cc(=O)oc2c1ccc1ccccc12 3.98%, O=C(c1cn(-c2ccccc2)nc1-c1cc2ccccc2oc1=O)N1CCOCC1 -5.03%, O=[N+]([O-])c1ccccc1NCc1ccc(Cl)cc1 -18.2%, Cn1c(SCC(=O)N2CCCC2)nnc1-c1ccc2c(c1)OCO2 8.6%, CC1(C)CC(=O)C=C(Nc2ccccc2)C1 25.1%, O=C(O)C1CC=CCC1C(=O)Nc1ccccc1C(=O)N1CCN(c2ccccc2)CC1 (stereo not given) 22.9%, N#C/C(=C\c1ccc(N2CCOCC2)o1)C(=O)N1CCOCC1 -13.7%, COc1ccc(CCNC(=O)c2c(C)nn(-c3ccccc3)c2Cl)cc1 9.27%, COc1cccc(Cn2cc(/C=N/NC(=O)c3cc(O)cc(O)c3)c3ccccc32)c1 -18.5%, O=C(NC1CCCC1)C(c1ccco1)N(C(=O)c1ccco1)c1ccc(F)cc1 (stereo not given) 20.8%, COc1ccc(CNC(=O)C2CCN(C(=O)c3ccccc3)CC2)cc1 8.47%, CCOC(=O)Cc1csc(NC(=O)CSc2nnc(-c3cccnc3)n2Cc2ccco2)n1 -19.3%, COc1ccccc1Cc1nc(-c2ccc(C)cc2)no1 -1.19%, O=C(c1cc(COc2ccc(F)cc2F)on1)N1CCOCC1 2.39%, COc1ccccc1-c1nnc(SCC(=O)Nc2ccccc2)o1 1.67%, COC(=O)C(CC(=O)Nc1cc(C)ccc1C)Nc1ccccc1OC (stereo not given) 28.6%, O=C(CCn1nnnc1CN1CCOCC1)N1CCC(c2ccccc2Cl)C1 (stereo not given) 10.9%, COc1ccccc1OCCNCC(O)COc1cccc2[nH]c3ccccc3c12 (stereo not given) -10.5% and 8.7% and -18.4%, Cn1nc(-c2ccccc2)c2cc([N+](=O)[O-])ccc21 15.4%, COc1ccc(CNC(=O)C(c2ccc(O)cc2)N(Cc2ccco2)C(=O)c2snc(C(N)=O)c2N)cc1 (stereo not given) 8.78%, O=C(N/C(=C\c1ccc(O)cc1)C(=O)N1CCCCC1)c1ccccc1 11.6%, O=C(c1cccc(F)c1)N1CCC2(CC1)CCN(c1ccccc1)CC2 2.37%, CC(C)(C)NS(=O)(=O)c1ccc(NC(=O)C2CCCO2)cc1 (stereo not given) 9.67%, CC1(C)OC2CO[C@]3(COS(N)(=O)=O)OC(C)(C)OC3C2O1 (stereo not given in full) 20.4%, CCCCc1nc(SCC(=O)Nc2nnc(C(C)C)s2)n[nH]1 2.56%, CC(=O)c1ccc(-c2ccc(Cn3c(C)nc4cc(N)c(C)nc43)cc2)cc1 5.24%, S=C(NCCc1ccccc1)N1CCCCC1 5.57%, Cc1cc(NC(=O)CCN2CCN(Cc3ccccc3)CC2)ccc1Br -5.6%, O=C(CN1CCCCCC1)Nc1c(Cl)cc(Cl)cc1Cl 6.16%, CC(C)OCCCNC(=O)CN1C(=O)/C(=C/c2ccccc2F)Oc2ccccc21 -3.78%, Cc1cccc(C(=O)Nc2ccc(Oc3cnccn3)cc2)c1 11%, Cc1cc(C)cc(NC(=O)C2CCN(c3nc(C)cc(C)n3)CC2)c1 9.84%, CCOC(=O)c1c(N)sc(C(C)=O)c1C -34.1%, CCOC(=O)N1CCN(S(=O)(=O)c2ccc(Br)cc2)CC1 12.6%, CCOC(=O)c1ccc(NC(=O)Cc2cccs2)cc1 0.409%, CN(CCO)S(=O)(=O)c1ccc2c(c1)C(=O)c1cc(S(=O)(=O)N(C)CCO)ccc1-2 0.575%, COCCNC(=O)c1ccc2c(c1)ncn2-c1ccc(C)c(Cl)c1 6.27%, CC(OC(=O)c1ccc2noc(-c3ccccc3)c2c1)C(N)=O (stereo not given) 9.21%, CCOC(=O)C(C)n1cnc2c(nnn2-c2ccc(F)cc2)c1=O (stereo not given) 8.12%, O=C(c1ccc(Cl)c(S(=O)(=O)N2CCCCC2)c1)N1CCCCCC1 16.4%, COc1cccc(OCC(=O)NNC(=O)c2cnccn2)c1 -17.6%, C=CCNC(=O)c1ccccc1SCc1c(C)noc1C -6.81%, Cc1cccc(N2CCN(C(=O)c3cccc(N4C(=O)C5C6C=CC(C6)C5C4=O)c3)CC2)c1C (stereo not given) 14.6%, O=C(COc1ccc(Cl)cc1Cl)N/N=C/c1ccccn1 -29.7%, CC1CCN(C(=S)NC(=O)c2ccccc2Br)CC1 14.1%, CCOc1cccc(NC(=O)C2CCCN(S(=O)(=O)c3ccc(OC)cc3)C2)c1 (stereo not given) -5.07%, C=CCc1ccccc1OCC(=O)N/N=C/c1ccccc1OCC -17.8%, Fc1ccccc1COc1ccccc1CNCc1ccncc1 -8.76%, COc1ccc(/C=C/c2noc(-c3ccccc3OC(C)=O)n2)cc1 -16%, CC(C)C(=O)N1CC(=O)Nc2ccc(F)cc2C1c1ccc(F)cc1 (stereo not given) 17.9%, Cc1ccc2c(c1)N(CC(=O)NCCc1ccc(Cl)cc1)C(=O)c1cccnc1O2 -4.46%, NS(=O)(=O)c1ccccc1NC(=O)c1c(O)c2ccccc2[nH]c1=O -6.41%, O=C(c1ccncc1)N1CCC2(CCN(Cc3cc(C(F)(F)F)cc(C(F)(F)F)c3)CC2)CC1 8.21%, COc1ccc(NS(=O)(=O)c2ccc(N3CCN(CCO)CC3)c([N+](=O)[O-])c2)cc1 -0.783%, O=C1CC(N2CCN(c3ccc(F)cc3)CC2)C(=O)N1c1ccccc1 (stereo not given) 0.505%

Potency, active:
CC(=O)Nc1cccc(-c2csc(Nc3cccc(C)n3)n2)c1 79.4 µM, O=C(c1ccc[nH]c1=S)N1CCN(S(=O)(=O)c2ccc(Br)cc2Cl)CC1 79.4 µM, O=C(O)[C@@H](S)[C@H](S)C(=O)O 1.12 µM, CCCCCCCCCCOC(=O)Cn1c(COc2ccc(C)cc2)[n+](C)c2ccccc21 31.6 µM, O=C(Nc1ccc(S(=O)(=O)N2CCOCC2)cc1)c1ccc2ncsc2c1 50.1 µM, CCOC(=O)c1sc(NC(=O)CSc2nc(C)cc(C(F)(F)F)n2)c(C#N)c1C 20 µM, CCCCOC(=O)CNc1nnc(SCC(=O)OCC)[nH]c1=O 20 µM, Oc1c(C(c2ccccn2)N2CCOCC2)ccc2cccnc12 (stereo not given) 35.5 µM, COc1ncnc2c1N=C1CC(C)(C)CC(N)=C1S2 44.7 µM, CCC/C(C)=N\Nc1nc2c(c(=O)n(C)c(=O)n2C)n1C 39.8 µM, COc1ccccc1OCCNCC(O)COc1cccc2[nH]c3ccccc3c12 (stereo not given) 50.1 µM, O=C(NCc1ccccn1)c1ccc2nc(-c3ccco3)c(-c3ccco3)nc2c1 14.1 µM, CCOc1ccc2nc(NCCNS(=O)(=O)c3ccccc3)c(C#N)cc2c1 79.4 µM, N#Cc1c(-c2ccccc2)cc(-c2ccccc2)nc1SCC(=O)O 35.5 µM, O=[N+]([O-])c1ccc(N/N=C2/CCCCC2c2ccccn2)c([N+](=O)[O-])c1 (stereo not given) 35.5 µM, CC(C)(C)C(=O)OCc1nc(-c2ccc(O)c(O)c2)cs1 56.2 µM, CCOc1ccc(Nc2nc(Cc3nnc(SCC(=O)NC4CCCC4)n3C)cs2)cc1 89.1 µM, Nn1cnnc1N/N=C/c1cc([N+](=O)[O-])c(Cl)cc1Cl 50.1 µM, Cc1ccc(C(=O)NNc2ncnc3ccccc23)cc1 70.8 µM, O=C(Nc1nc(-c2ccncc2)cs1)C1COc2ccccc2O1 (stereo not given) 8.91 µM
